# PubChem BioAssay AID1159580 (chemical genetic matrix, 2015)
# Out of some 5,500 compounds screened, about 2,000 (36%) were called active. Inconclusive results (about 18%) are left out. Some of the results follow. A number with no mark means an inactive call. No stated cut-off is given here; in the data, active means normalized growth mostly below about 0.91 (no sharp cut-off); inconclusive means no clear call, values can overlap the other calls; inactive means mostly above about 0.92.
# Experiment: chemical genetic growth profiling, strain panel (AID 1159580);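 further: tested at 20 µM; growth read once vehicle control cultures reached saturation at 30 °C; 1 = growth at the plate median or of vehicle wells; lower values mean less growth of the strain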
# Settings: growth OD
smiles,measurement,setting,value
O=c1c(O)cccc2c(C3Oc4cc(O)cc(O)c4CC3O)cc(O)c(O)c12 (configuration not stated),normalized growth,"S. cerevisiae deletion strains, locus YBR021W, strain FUR4, active compounds read low",0.966
same,normalized growth,"S. cerevisiae deletion strains, locus YBR229C, strain ROT2, active compounds read low",0.409 (active)
same,normalized growth,"S. cerevisiae deletion strains, locus YCL029C, strain bik1, active compounds read low",0.239 (active)
same,normalized growth,"S. cerevisiae deletion strains, locus YDL035C, strain GPR1, active compounds read low",0.301 (active)
same,normalized growth,"S. cerevisiae deletion strains, locus YDL074C, strain BRE1, active compounds read low",0.322 (active)
same,normalized growth,"S. cerevisiae deletion strains, locus YDL101C, strain DUN1, active compounds read low",0.219 (active)
same,normalized growth,"S. cerevisiae deletion strains, locus YDL134C, strain PPH21, active compounds read low",0.314 (active)
same,normalized growth,"S. cerevisiae deletion strains, locus YDL185W, strain tfp1, active compounds read low",0.195 (active)
same,normalized growth,"S. cerevisiae deletion strains, locus YDL192W, strain arf1, active compounds read low",0.522 (active)
same,normalized growth,"S. cerevisiae deletion strains, locus YDR101C, strain arx1, active compounds read low",0.295 (active)
same,normalized growth,"S. cerevisiae deletion strains, locus YDR162C, strain NBP2, active compounds read low",0.137 (active)
same,normalized growth,"S. cerevisiae deletion strains, locus YDR318W, strain mcm21, active compounds read low",0.696 (active)
same,normalized growth,"S. cerevisiae deletion strains, locus YDR388W, active compounds read low",0.691 (active)
same,normalized growth,"S. cerevisiae deletion strains, locus YDR502C, strain sam2, active compounds read low",0.287 (active)
same,normalized growth,"S. cerevisiae deletion strains, locus YER110C, active compounds read low",0.963
same,normalized growth,"S. cerevisiae deletion strains, locus YER155C, strain BEM2, active compounds read low",0.489 (active)
same,normalized growth,"S. cerevisiae deletion strains, locus YER167W, strain BCK2, active compounds read low",0.682 (active)
same,normalized growth,"S. cerevisiae deletion strains, locus YGL078C, strain dbp3, active compounds read low",0.139 (active)
same,normalized growth,"S. cerevisiae deletion strains, locus YGL086W, strain mad1, active compounds read low",0.494 (active)
same,normalized growth,"S. cerevisiae deletion strains, locus YGL248W, strain PDE1, active compounds read low",0.523 (active)
same,normalized growth,"S. cerevisiae deletion strains, locus YGR078C, strain PAC10, active compounds read low",0.686 (active)
same,normalized growth,"S. cerevisiae deletion strains, locus YGR135W, strain pre9, active compounds read low",0.504 (active)
same,normalized growth,"S. cerevisiae deletion strains, locus YGR252W, strain gcn5, active compounds read low",0.54 (active)
same,normalized growth,"S. cerevisiae deletion strains, locus YHR030C, strain SLT2, active compounds read low",0.484 (active)
same,normalized growth,"S. cerevisiae deletion strains, locus YHR079C, strain IRE1 (second series), active compounds read low",0.116 (active)
same,normalized growth,"S. cerevisiae deletion strains, locus YHR094C, strain hxt1, active compounds read low",0.835 (active)
same,normalized growth,"S. cerevisiae deletion strains, locus YHR129C, strain ARP1, active compounds read low",0.43 (active)
same,normalized growth,"S. cerevisiae deletion strains, locus YHR200W, strain rpn10, active compounds read low",0.623 (active)
same,normalized growth,"S. cerevisiae deletion strains, locus YIL066C, strain RNR3, active compounds read low",0.259 (active)
same,normalized growth,"S. cerevisiae deletion strains, locus YIL073C, strain SPO22, active compounds read low",0.243 (active)
same,normalized growth,"S. cerevisiae deletion strains, locus YIL125W, strain kgd1, active compounds read low",0.272 (active)
same,normalized growth,"S. cerevisiae deletion strains, locus YIR030C, strain dcg1, active compounds read low",0.716 (active)
same,normalized growth,"S. cerevisiae deletion strains, locus YJL095W, strain BCK1, active compounds read low",0.0943 (active)
same,normalized growth,"S. cerevisiae deletion strains, locus YJL134W, strain LCB3, active compounds read low",0.58 (active)
same,normalized growth,"S. cerevisiae deletion strains, locus YJL168C, strain set2, active compounds read low",0.913 (active)
same,normalized growth,"S. cerevisiae deletion strains, locus YJL187C, strain SWE1 (second series), active compounds read low",0.118 (active)
same,normalized growth,"S. cerevisiae deletion strains, locus YKL009W, strain mrt4, active compounds read low",0.0997 (active)
same,normalized growth,"S. cerevisiae deletion strains, locus YKL068W, active compounds read low",0.889 (active)
same,normalized growth,"S. cerevisiae deletion strains, locus YKL085W, strain MDH1 (second series), active compounds read low",0.303 (active)
same,normalized growth,"S. cerevisiae deletion strains, locus YKL085W, strain MDH1, active compounds read low",0.303 (active)
same,normalized growth,"S. cerevisiae deletion strains, locus YKR001C, strain vps1, active compounds read low",0.523 (active)
same,normalized growth,"S. cerevisiae deletion strains, locus YLR039C, strain RIC1, active compounds read low",0.251 (active)
same,normalized growth,"S. cerevisiae deletion strains, locus YLR058C, strain SHM2, active compounds read low",0.143 (active)
same,normalized growth,"S. cerevisiae deletion strains, locus YLR102C, strain apc9, active compounds read low",0.92 (active)
same,normalized growth,"S. cerevisiae deletion strains, locus YLR262C, strain YPT6, active compounds read low",0.497 (active)
same,normalized growth,"S. cerevisiae deletion strains, locus YLR268W, strain sec22, active compounds read low",0.201 (active)
same,normalized growth,"S. cerevisiae deletion strains, locus YLR330W, strain CHS5, active compounds read low",0.565 (active)
same,normalized growth,"S. cerevisiae deletion strains, locus YLR342W, strain FKS1 (second series), active compounds read low",0.321 (active)
same,normalized growth,"S. cerevisiae deletion strains, locus YLR371W, strain rom2, active compounds read low",0.626 (active)
same,normalized growth,"S. cerevisiae deletion strains, locus YLR418C, strain cdc73, active compounds read low",0.306 (active)
same,normalized growth,"S. cerevisiae deletion strains, locus YML016C, strain PPZ1, active compounds read low",0.225 (active)
same,normalized growth,"S. cerevisiae deletion strains, locus YML032C, strain rad52, active compounds read low",0.391 (active)
same,normalized growth,"S. cerevisiae deletion strains, locus YML124C, strain tub3, active compounds read low",0.56 (active)
same,normalized growth,"S. cerevisiae deletion strains, locus YMR078C, strain ctf18, active compounds read low",0.885 (active)
same,normalized growth,"S. cerevisiae deletion strains, locus YMR223W, strain ubp8, active compounds read low",0.564 (active)
same,normalized growth,"S. cerevisiae deletion strains, locus YMR263W, strain SAP30, active compounds read low",0.233 (active)
same,normalized growth,"S. cerevisiae deletion strains, locus YMR307W, strain GAS1, active compounds read low",0.462 (active)
same,normalized growth,"S. cerevisiae deletion strains, locus YNL067W, strain RPL9B, active compounds read low",0.386 (active)
same,normalized growth,"S. cerevisiae deletion strains, locus YNL128W, strain TEP1, active compounds read low",0.136 (active)
same,normalized growth,"S. cerevisiae deletion strains, locus YNL153C, strain GIM3, active compounds read low",0.266 (active)
same,normalized growth,"S. cerevisiae deletion strains, locus YNL233W, strain BNI4, active compounds read low",0.453 (active)
same,normalized growth,"S. cerevisiae deletion strains, locus YNL250W, strain rad50, active compounds read low",0.098 (active)
same,normalized growth,"S. cerevisiae deletion strains, locus YNL271C, strain bni1, active compounds read low",0.53 (active)
same,normalized growth,"S. cerevisiae deletion strains, locus YNL298W, strain CLA4, active compounds read low",0.824 (active)
same,normalized growth,"S. cerevisiae deletion strains, locus YNL307C, strain MCK1, active compounds read low",0.832 (active)
same,normalized growth,"S. cerevisiae deletion strains, locus YNR052C, strain pop2, active compounds read low",0.127 (active)
same,normalized growth,"S. cerevisiae deletion strains, locus YOL012C, strain htz1",0.2
same,normalized growth,"S. cerevisiae deletion strains, locus YOL147C, strain pex11, active compounds read low",0.287 (active)
same,normalized growth,"S. cerevisiae deletion strains, locus YOR061W, strain CKA2, active compounds read low",0.468 (active)
same,normalized growth,"S. cerevisiae deletion strains, locus YOR069W, strain VPS5, active compounds read low",0.29 (active)
same,normalized growth,"S. cerevisiae deletion strains, locus YOR136W, strain idh2, active compounds read low",0.67 (active)
same,normalized growth,"S. cerevisiae deletion strains, locus YOR144C, strain elg1, active compounds read low",0.198 (active)
same,normalized growth,"S. cerevisiae deletion strains, locus YOR184W, strain ser1, active compounds read low",0.357 (active)
same,normalized growth,"S. cerevisiae deletion strains, locus YOR316C, strain cot1, active compounds read low",0.922 (active)
same,normalized growth,"S. cerevisiae deletion strains, locus YPL055C, strain LGE1, active compounds read low",0.271 (active)
same,normalized growth,"S. cerevisiae deletion strains, locus YPL241C, strain CIN2, active compounds read low",0.617 (active)
same,normalized growth,"S. cerevisiae deletion strains, locus YPR119W, strain clb2, active compounds read low",0.946
same,normalized growth,"S. cerevisiae deletion strains, locus YPR141C, strain kar3, active compounds read low",0.17 (active)
same,normalized growth,"S. cerevisiae deletion strains, locus YPR163C, strain tif3, active compounds read low",0.703 (active)
same,normalized growth,"S. cerevisiae deletion strains, locus YPR167C, strain met16, active compounds read low",0.707 (active)
same,normalized growth,"S. cerevisiae deletion strains, strain wtn01, active compounds read low",0.44 (active)
same,normalized growth,"S. cerevisiae strains, strain wild type, active compounds read low",0.134 (active)
